According to ChEMBL document CHEMBL3988442, “University of Dundee, Small-Polar-MMV Screening Library” (2021):
For some assays here: Results with a measured potency or affinity are listed apart.

Key:
Design in all cases: scale not given: direction of the effect not stated beside the values
[1] = molecular target: Protein translocase subunit SecA (Escherichia coli (strain K12)) (UniProt P10408); test: Assay to Identify E. coli SecA ATPase Inhibitors; type: functional; conditions: 30 µM
[2] = molecular target: T1, Ubiquitin-activating enzyme e1, putative (Leishmania donovani (strain BPK282A1)) (UniProt E9BSI1); test: Leishmania donovani Ubiquitin Activating Enzyme (LdE1); type: functional; conditions: 30 µM
T1 sequence (whole entry): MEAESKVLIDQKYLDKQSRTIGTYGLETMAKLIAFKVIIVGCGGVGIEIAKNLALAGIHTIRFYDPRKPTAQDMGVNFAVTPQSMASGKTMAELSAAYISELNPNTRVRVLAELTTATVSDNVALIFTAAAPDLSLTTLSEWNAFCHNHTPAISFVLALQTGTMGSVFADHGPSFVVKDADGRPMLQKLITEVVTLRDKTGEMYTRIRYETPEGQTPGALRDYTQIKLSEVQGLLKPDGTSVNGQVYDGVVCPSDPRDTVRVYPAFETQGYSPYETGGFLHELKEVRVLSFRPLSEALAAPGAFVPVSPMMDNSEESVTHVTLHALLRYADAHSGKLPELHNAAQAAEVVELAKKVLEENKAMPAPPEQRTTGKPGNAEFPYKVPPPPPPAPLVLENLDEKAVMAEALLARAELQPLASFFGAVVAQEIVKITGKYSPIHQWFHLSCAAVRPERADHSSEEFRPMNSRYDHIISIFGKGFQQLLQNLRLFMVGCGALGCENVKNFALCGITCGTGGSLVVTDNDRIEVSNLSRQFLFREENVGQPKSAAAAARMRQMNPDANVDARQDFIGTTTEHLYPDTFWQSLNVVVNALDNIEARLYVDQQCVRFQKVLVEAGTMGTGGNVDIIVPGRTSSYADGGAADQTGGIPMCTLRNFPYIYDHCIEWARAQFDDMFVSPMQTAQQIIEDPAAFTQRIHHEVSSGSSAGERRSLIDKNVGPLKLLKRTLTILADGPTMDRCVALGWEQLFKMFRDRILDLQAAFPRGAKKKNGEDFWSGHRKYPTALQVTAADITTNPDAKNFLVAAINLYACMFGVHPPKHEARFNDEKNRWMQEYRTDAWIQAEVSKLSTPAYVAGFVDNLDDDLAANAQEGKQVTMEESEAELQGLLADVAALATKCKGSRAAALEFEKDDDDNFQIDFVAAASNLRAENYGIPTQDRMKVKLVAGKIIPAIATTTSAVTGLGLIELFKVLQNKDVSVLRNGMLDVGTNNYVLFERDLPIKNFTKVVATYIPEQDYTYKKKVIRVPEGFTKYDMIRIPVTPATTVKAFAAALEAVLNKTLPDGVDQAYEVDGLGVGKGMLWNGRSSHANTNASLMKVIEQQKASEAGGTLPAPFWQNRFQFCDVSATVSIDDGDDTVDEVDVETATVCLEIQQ

[3] = molecular target: AMP-activated protein kinase, AMPK (Homo sapiens) (UniProt P54646+O43741+P54619+Q9UGJ0+Q9Y478+Q13131+Q9UGI9); test: AMP-dependent Kinase enzyme assay. An in vitro enzyme assay that detects ADP turnover that is directly proportional to AMPK activity. This uses naive AMPK that is activated during the assay with MK-8722; type: functional; conditions: 30 µM
[4] = molecular target: Sialic acid-binding Ig-like lectin 9 (Homo sapiens) (UniProt Q9Y336); test: Hs-Siglec9 ALPHAscreen SOP 20170721; conditions: 10 µM
Sialic acid-binding Ig-like lectin 9 (Homo sapiens), sequence (Q9Y336 whole entry): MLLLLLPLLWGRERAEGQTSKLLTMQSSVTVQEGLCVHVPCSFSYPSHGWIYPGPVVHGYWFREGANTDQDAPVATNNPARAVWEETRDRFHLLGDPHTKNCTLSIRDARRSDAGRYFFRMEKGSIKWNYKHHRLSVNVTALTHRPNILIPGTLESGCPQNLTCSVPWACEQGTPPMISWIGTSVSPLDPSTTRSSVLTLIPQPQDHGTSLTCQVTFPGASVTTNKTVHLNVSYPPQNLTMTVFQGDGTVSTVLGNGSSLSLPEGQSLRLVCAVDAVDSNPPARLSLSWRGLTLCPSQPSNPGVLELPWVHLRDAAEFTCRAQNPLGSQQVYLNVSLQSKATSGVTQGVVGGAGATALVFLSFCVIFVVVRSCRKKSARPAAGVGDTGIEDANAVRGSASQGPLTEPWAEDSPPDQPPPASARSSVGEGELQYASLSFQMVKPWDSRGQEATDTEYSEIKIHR

Trypanosoma cruzi = test: Trypanosoma cruzi phosphomannomutase and mannose-1-phosphate guanylyltransferase assay; type: functional; conditions: 10 µM
[5] = molecular target: T2, Arginase-2, mitochondrial (Homo sapiens) (UniProt P78540); test: in vitro enzyme assay to detect the production of urea directly proportional to the activity of Arginase II; type: functional; conditions: 33.3 µM; note: in the data most compounds retested in dose-response had high values
T2 sequence (whole entry): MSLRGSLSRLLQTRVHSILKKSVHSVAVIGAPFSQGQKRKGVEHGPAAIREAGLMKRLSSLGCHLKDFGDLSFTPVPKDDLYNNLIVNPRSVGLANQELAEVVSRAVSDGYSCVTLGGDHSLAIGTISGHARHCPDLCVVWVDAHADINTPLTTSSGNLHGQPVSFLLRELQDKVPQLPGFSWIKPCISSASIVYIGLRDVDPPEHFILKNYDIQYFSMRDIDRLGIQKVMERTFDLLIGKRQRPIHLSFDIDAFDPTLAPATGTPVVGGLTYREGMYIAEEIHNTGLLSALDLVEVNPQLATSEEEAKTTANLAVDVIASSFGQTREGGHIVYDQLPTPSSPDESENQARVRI

[6] = molecular target: T3, Proteasome subunit beta (Trypanosoma cruzi) (UniProt O96673); test: Trypanosoma cruzi proteasome chymotrypsin-like activity (TcProtChymo) assay.; note: in the data most compounds retested in dose-response had high values; type: functional; conditions: 9.37 µM
T3 sequence (whole entry): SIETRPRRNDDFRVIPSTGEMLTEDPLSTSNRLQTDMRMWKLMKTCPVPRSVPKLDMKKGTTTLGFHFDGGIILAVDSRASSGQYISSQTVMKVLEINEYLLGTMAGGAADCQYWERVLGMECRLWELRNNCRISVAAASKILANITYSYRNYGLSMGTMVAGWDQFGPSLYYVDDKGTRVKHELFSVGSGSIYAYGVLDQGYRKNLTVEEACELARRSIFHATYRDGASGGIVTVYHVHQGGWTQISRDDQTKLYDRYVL

Homo sapiens = species on record: Homo sapiens; test: To identify inhibition of the IFN signalling (Jak-Stat) pathway via expression of an eGFP reporter gene under the control of an IFN-stimulated response element (ISRE) containing MxA promoter.; type: functional; conditions: 30 µM
[7] = molecular target: T4, Tyrosyl-tRNA synthetase, putative (Trypanosoma cruzi (strain CL Brener)) (UniProt Q4DSP6); test: Trypanosoma cruzi tyrosyl tRNA synthetase (TcYRS) _High Tyrosine SOP; type: functional; conditions: 30 µM; note: in the data most compounds retested in dose-response had high values
T4 sequence (whole entry): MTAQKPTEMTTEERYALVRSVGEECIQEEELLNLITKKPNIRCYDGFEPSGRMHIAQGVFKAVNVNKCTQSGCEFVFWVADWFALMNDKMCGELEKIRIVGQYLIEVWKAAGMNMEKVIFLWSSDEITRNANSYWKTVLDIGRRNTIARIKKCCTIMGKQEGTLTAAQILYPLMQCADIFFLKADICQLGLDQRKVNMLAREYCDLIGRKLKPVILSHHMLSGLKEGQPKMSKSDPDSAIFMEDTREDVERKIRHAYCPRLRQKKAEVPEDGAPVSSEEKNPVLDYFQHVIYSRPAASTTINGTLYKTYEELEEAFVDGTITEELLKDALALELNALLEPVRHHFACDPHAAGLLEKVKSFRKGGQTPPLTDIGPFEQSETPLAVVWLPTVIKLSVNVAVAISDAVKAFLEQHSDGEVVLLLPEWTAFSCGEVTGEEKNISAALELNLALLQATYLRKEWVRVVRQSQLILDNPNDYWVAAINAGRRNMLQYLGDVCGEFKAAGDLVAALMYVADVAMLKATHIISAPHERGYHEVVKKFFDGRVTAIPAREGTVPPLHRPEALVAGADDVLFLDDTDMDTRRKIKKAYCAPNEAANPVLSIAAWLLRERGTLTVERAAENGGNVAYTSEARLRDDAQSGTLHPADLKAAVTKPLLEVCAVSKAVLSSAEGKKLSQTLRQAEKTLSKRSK

[8] = molecular target: T4, Tyrosyl-tRNA synthetase, putative (Trypanosoma cruzi (strain CL Brener)); test: Trypanosoma cruzi tyrosyl tRNA synthetase (TcYRS) SOP; type: functional; conditions: 30 µM
[9] = molecular target: Chromo domain-containing protein 1 (Saccharomyces cerevisiae (strain ATCC 204508 / S288c) (Baker's yeast)) (UniProt P32657); test: ScCHD-1 Enzyme Inhibition Assay; type: functional; conditions: 30 µM; note: in the data most compounds retested in dose-response had high values
Chromo domain-containing protein 1 (Saccharomyces cerevisiae (strain ATCC 204508 / S288c) (Baker's yeast)), sequence (P32657 whole entry, the tested form may be a part): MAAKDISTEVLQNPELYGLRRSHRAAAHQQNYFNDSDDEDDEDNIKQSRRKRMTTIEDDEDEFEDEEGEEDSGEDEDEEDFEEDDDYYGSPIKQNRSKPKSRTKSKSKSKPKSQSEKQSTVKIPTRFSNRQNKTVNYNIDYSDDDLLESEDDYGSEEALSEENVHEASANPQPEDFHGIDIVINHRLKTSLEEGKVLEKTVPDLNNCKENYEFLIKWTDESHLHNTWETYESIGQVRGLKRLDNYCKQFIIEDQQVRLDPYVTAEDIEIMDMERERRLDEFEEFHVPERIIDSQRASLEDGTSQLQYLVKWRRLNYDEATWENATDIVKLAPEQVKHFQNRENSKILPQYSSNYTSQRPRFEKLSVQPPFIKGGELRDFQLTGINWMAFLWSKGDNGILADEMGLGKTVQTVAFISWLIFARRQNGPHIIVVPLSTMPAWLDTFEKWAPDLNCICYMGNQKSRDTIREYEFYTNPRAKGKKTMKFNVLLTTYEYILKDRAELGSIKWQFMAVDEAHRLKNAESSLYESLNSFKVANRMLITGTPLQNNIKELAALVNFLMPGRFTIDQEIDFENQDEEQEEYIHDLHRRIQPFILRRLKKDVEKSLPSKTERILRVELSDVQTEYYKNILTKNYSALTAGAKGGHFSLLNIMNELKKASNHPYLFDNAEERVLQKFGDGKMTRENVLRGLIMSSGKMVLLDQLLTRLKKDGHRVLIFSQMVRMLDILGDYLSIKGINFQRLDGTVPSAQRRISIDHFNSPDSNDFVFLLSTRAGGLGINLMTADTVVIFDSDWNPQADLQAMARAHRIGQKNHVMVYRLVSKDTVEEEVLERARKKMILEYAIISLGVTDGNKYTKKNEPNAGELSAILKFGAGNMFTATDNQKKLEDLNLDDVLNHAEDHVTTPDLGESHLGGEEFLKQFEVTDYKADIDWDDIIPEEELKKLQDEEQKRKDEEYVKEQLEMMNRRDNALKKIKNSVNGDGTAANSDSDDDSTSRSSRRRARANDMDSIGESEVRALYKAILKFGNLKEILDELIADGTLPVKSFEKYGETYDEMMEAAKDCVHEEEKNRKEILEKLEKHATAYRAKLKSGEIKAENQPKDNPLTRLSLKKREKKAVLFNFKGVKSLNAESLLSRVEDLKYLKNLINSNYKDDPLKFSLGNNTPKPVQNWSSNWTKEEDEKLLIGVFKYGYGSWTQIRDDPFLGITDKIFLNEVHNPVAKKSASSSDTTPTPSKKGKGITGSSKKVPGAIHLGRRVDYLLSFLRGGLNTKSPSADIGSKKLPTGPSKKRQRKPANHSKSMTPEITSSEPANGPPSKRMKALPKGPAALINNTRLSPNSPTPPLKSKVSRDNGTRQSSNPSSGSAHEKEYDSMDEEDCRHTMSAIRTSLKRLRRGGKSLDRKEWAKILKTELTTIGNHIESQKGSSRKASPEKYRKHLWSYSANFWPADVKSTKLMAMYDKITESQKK

Protein translocase subunit SecA (Escherichia coli (strain K12)), sequence (P10408 whole entry): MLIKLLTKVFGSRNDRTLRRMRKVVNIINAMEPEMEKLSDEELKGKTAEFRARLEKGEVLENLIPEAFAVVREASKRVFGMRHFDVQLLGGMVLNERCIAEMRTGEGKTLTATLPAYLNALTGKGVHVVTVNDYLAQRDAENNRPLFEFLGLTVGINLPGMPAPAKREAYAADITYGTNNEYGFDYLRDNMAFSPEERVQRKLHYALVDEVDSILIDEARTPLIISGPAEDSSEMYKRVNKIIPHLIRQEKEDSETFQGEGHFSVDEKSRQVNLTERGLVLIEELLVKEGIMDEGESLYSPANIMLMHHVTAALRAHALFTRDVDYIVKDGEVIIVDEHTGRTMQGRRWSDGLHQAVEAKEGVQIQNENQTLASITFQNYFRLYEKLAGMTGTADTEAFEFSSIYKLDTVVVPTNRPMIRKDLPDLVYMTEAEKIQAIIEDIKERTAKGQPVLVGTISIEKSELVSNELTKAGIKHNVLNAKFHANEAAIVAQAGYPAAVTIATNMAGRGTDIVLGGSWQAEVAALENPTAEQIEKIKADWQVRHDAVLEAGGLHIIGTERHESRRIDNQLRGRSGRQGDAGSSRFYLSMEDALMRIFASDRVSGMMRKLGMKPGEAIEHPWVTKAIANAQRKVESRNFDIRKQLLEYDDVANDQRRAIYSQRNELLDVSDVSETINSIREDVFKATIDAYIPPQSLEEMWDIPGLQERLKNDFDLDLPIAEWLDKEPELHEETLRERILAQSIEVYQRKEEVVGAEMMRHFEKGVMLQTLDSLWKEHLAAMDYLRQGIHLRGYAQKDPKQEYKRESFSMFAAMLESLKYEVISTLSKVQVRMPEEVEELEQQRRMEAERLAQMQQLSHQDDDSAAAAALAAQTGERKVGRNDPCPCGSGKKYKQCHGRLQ

Structure (SMILES) | Percent Effect [1] [%] | Percent Effect [2] [%] | Percent Effect [3] [%] | Percent Effect [4] [%] | Percent Effect (Trypanosoma cruzi) [%] | Percent Effect [5] [%] | Percent Effect [6] [%] | Percent Effect (Homo sapiens) [%] | Percent Effect [7] [%] | Percent Effect [8] [%] | Percent Effect [9] [%]
COCCO[C@@H]1CCN(C(=O)c2ccc(C)o2)[C@@H]1Cc1cccnc1 | -5.36 | 0 | 9.87 | -4.82 | -3.91 | 4.17 | 8.03 | 2.29 | 5.94 | 8.54 | -1.12
Fc1cnc(N2CCCC3(CN(Cc4ccncc4)CCO3)C2)nc1 (configuration not stated) | -2.51 | 13.3 | 12.9 | -0.573 | -2.95 | 1.63 | 12.2 | 8.63 | 8.51 | 16.7 | -5.31
COCC1c2c(cnn2CC2CCOCC2)CCN1Cc1ccoc1 (configuration not stated) | -3.48 | 8.11 | 4.63 | 0.649 | 1.76 | 4.17 | 16 | -5.7 | 10.9 | 11 | -3.93
O=S(=O)(c1cccs1)N1CCCn2nnc(CN3CCCCC3)c2C1 | -2.04 | 2.67 | -7.89 | 2 | 2.7 | -43.5 | -0.513 | -33.6 | -1.04 | 2.5 | -4.44
OC[C@H]1CC[C@]2(CC1)CN(Cc1ccccc1F)Cc1ccccc1O2 | -4.99 | 4.05 | 15.1 | 6.64 | 4.15 | 2.55 | 12.6 | 41.4 | 3.23 | 14.3 | -0.993
Cc1cnn(CCNCC(O)COc2ccc(C#N)cc2)c1 (configuration not stated) | -4.77 | 15.2 | -8.43 | 8.11 | 1.42 | 2.28 | 8.44 | -3.4 | 5.42 | 13.9 | -5.58
CCOC(=O)c1sc(NC(=O)CN(C)S(C)(=O)=O)c(C#N)c1C | -1.3 | 10.4 | 11.5 | -2.4 | -1.87 | 4.52 | 9.4 | 21.1 | 3.17 | 14.1 | -8.72
CC(C1CC1)N(C(=O)NCCCn1nc2ccccn2c1=O)C1CC1 (configuration not stated) | -5.32 | 16.4 | -9.44 | 24 | 3.13 | 20.9 | 15.3 | 1.6 | 4.3 | 15 | -6.77
CCCNC(=O)CNC(=O)CCc1ccccc1Br | 0.865 | 6.94 | -6.34 | -5.04 | 1.85 | 13.7 | 18.1 | -8.19 | 2.1 | 7.69 | -2.27
Cc1cc(C(=O)N2C[C@@H]3COC[C@]3(c3nnc(C4CC4)o3)C2)on1 | -4.61 | 13.3 | -3.2 | -0.841 | 1.16 | -46.4 | 7.52 | -5.46 | -5.21 | 5 | -9
CSc1ccc(C(CNC(=O)C2CC2)N2CCc3sccc3C2)cc1 (configuration not stated) | -3.4 | 5.26 | 1.69 | -0.599 | 0.876 | -2.37 | 16 | 9.34 | 8.51 | 15.6 | 4.76
Cn1cc(CN2CC[C@@H]3[C@@H](CCC(=O)N3CCc3c[nH]cn3)C2)cn1 | -4.59 | 5.48 | -4.95 | 7.16 | 7.14 | -4.79 | 5.05 | -5.47 | 1.04 | 6.17 | -0.897
NC(=O)N1CC[C@H](O)[C@@H]1Cc1cccnc1 | -2.51 | 2.7 | 6.84 | -5.75 | -9.48 | 4.78 | 24 | 5.65 | 0 | 7.69 | -2.76
Cc1cnn(CC2CCCCN2Cc2nc(N)c3ccccc3n2)c1 (configuration not stated) | -5.11 | 10.1 | -4.6 | 5.93 | 8.78 | 0 | 12.2 | -0.892 | 14.3 | 21.5 | -8.03
Cc1ncc2c(n1)CN(CC(=O)Nc1nncs1)CC2 | -1.88 | 2.63 | -37.1 | 5.79 | 3.27 | 1.08 | 6.01 | -6.49 | 5.42 | 11.1 | -4.76
O=S1(=O)CCN(Cc2cccnc2)[C@H]2CCN(c3ncccn3)CC[C@H]21 | -8.77 | -2.7 | -0.0275 | 20.3 | -3.91 | -0.417 | -2.62 | 16.4 | 3.96 | -1.22 | 0.188
Cn1c(C(=O)N2CCC(C(=O)N3CCCC3)CC2)c(Cl)c2ccccc21 | -4.1 | 5.33 | -1.92 | 6.11 | 2.82 | 2.6 | 25.5 | 0.0464 | 8.2 | 13.6 | -6.83
CCCN1C(=O)CC(N2CCN(c3ccc(F)cc3)CC2)C1=O (configuration not stated) | -0.321 | 13.2 | 5.3 | -9.41 | -3.99 | -7.1 | 11.6 | 11.5 | 0 | 7.79 | -5.52
COc1c(CNC2CCN(C(C)(C)C)CC2)c(C(C)C)nn1C | -3.54 | 10.5 | -6.9 | -3.36 | 6.07 | -2.52 | 4.65 | -8.8 | 12.3 | 16.1 | -1.24
COc1cccc(S(=O)(=O)CCN2CCCN(C(C)=O)CC2)c1 | -0.358 | 5.33 | -1.44 | 13.1 | 6.13 | 24 | 1.22 | 18.5 | 1.64 | 6.17 | -15.8
CCn1cc(NC(=O)NCC(O)c2ccccc2)cn1 (configuration not stated) | -2.26 | 12.7 | -8.7 | 13.4 | -1.98 | 1.52 | 3.19 | -8.48 | 1.48 | 13.9 | -3.66
CC(=O)Nc1ccc(S(=O)(=O)NC(=O)CCC2CCCO2)cc1 (configuration not stated) | -9.79 | 10.8 | -16.6 | 34.9 | 8.21 | -16.8 | 6.31 | -1.72 | 1.48 | 13.6 | -16.9
